According to PubChem BioAssay (NCI):
Compounds without any hit were thinned out: in the full panel of roughly 83,000, 20% have a hit.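 For each line, cells grew in 96-well plates with the test compound present at a single concentration for 48 hours.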 Calls of active or inactive are those of the source. How the source made its calls: active means growth percent below 10; inactive means the rest.

System: PC-3 prostate
Assay: NCI-60 one-dose screen, 48 h (100 = growth as untreated, 0 = no growth, -100 = all killed)
Conditions: 10 µM

| Structure (SMILES) | growth |
| --- | --- |
| Cc1ccc(-n2nnc3c(sc4ccccc43)c2=O)cc1 | 61.7% (inactive) |
| Nc1ccn([C@@H]2O[C@H](COP(=O)(O)O[C@@H]3C[C@H](n4cc(F)c(=O)[nH]c4=O)O[C@@H]3COP(=O)(O)O[C@@H]3C[C@H](n4cc(F)c(=O)[nH]c4=O)O[C@@H]3COP(=O)(O)O[C@@H]3C[C@H](n4cc(F)c(=O)[nH]c4=O)O[C@@H]3COP(=O)(O)O[C@@H]3C[C@H](n4cc(F)c(=O)[nH]c4=O)O[C@@H]3COP(=O)(O)O[C@@H]3C[C@H](n4cc(F)c(=O)[nH]c4=O)O[C@@H]3COP(=O)(O)O[C@@H]3C[C@H](n4cc(F)c(=O)[nH]c4=O)O[C@@H]3COP(=O)(O)O[C@@H]3C[C@H](n4cc(F)c(=O)[nH]c4=O)O[C@@H]3COP(=O)(O)O[C@@H]3C[C@H](n4cc(F)c(=O)[nH]c4=O)O[C@@H]3COP(=O)(O)O[C@@H]3C[C@H](n4cc(F)c(=O)[nH]c4=O)O[C@@H]3COP(=O)(O)O[C@@H]3C[C@H](n4cc(F)c(=O)[nH]c4=O)O[C@@H]3COP(=O)(O)OCCOCCOCCOCCOCCOCCO)[C@H](O)C2O)c(=O)n1 (stereo not given in full) | 56.1% (inactive) |
| COc1ccc(-c2nnc(COc3ccc(NC(=O)Nc4cccc(C(F)(F)F)c4)cc3F)o2)cc1 | 46.5% (inactive) |
| Fc1ccc(Nc2ccnc(N3CCN(c4ccnc5cc(Cl)ccc45)CC3)n2)cc1 | 23% (inactive) |
| CCOC(=O)c1cc(-c2ccccc2)nc(N)n1 | 96.6% (inactive) |
| CC1(CO)CCCC12OCCO2 (stereo not given) | 103% (inactive) |
| CCc1c(C)[nH]c(=O)c(C(N)=O)c1C#N | 99.4% (inactive) |
| CCOc1ccc2c(c1)CC[C@@H]1[C@@H]2CC[C@]2(C)[C@@H](O)[C@@H](O)C[C@@H]12 | 91.2% (inactive) |
| COc1ccc(OC)c([N+](=O)[O-])c1C=O | 92.9% (inactive) |
| CCOC(=O)Nc1ccc2c(c1)C(=O)N(CC)c1ccccc1O2 | 33.8% (inactive) |
| Cc1ccc(C)c2c1sc1nc3n[nH]c(N)c3c(=N)n12 | 85.7% (inactive) |
| c1ccc(CC(NCCNC(Cc2ccccc2)c2ccccc2)c2ccccc2)cc1 (stereo not given) | 24.2% (inactive) |
| Cc1ccc2nc(-c3ccc(OCC(=O)N=Nc4c(O)[nH]c5ccccc45)cc3)[nH]c2c1 | 7.33% (active) |
| COc1ccc2c(=O)cc(C(Cl)(Cl)Cl)oc2c1 | -37% (active) |
| c1ccc(OCCC[P+](c2ccccc2)(c2ccccc2)c2ccccc2)cc1 | -0.485% (active) |
| COc1cc(CSc2nc3ccc(C)cc3c(=O)n2Cc2ccccc2)cc(OC)c1OC | 45.9% (inactive) |
| C[N+]1=C(/C=C/c2ccc(I)cc2)C(C)(C)c2ccccc21 | 87.3% (inactive) |
| COc1ccccc1S(=O)(=O)Nc1ccc2c(c1)CN(C)C(=O)N2 | 35.3% (inactive) |
| CCC(O)c1ccc(Br)cc1NC(=O)c1cccc(Cl)c1 (stereo not given) | 34.2% (inactive) |
| CCCCn1c(=O)[nH]c(N)c(C(c2ccc(Cl)cc2)c2c(N)[nH]c(=O)n(CCCC)c2=O)c1=O | 32% (inactive) |
| COc1ccc(C(=O)/C=C/c2cc(-c3ccc4c(c3)OCO4)n[nH]2)cc1OC | 48.4% (inactive) |
| COc1ccc2oc(=O)cc(C(c3ccc[nH]3)c3ccc[nH]3)c2c1 | 20.3% (inactive) |

System: SK-MEL-5 melanoma
Assay: as above
Conditions: 10 µM

| Structure (SMILES) | growth |
| --- | --- |
| CCCCCCCCCCCC(=O)NCCCN(C)C | 105% (inactive) |
| Nc1ccc(C2=CC(c3ccc(Cl)cc3)N3C=CSC3=N2)cc1 (stereo not given) | -97.6% (active) |
| CC(=O)n1nc(C(=O)OC(C)(C)C)c2cc(F)c(F)cc21 | 87% (inactive) |
| COC(=O)c1c(C)nc(Nc2nc3ccccc3s2)nc1-c1ccc(Cl)cc1Cl | 105% (inactive) |
| O=C(O)CCCCSCCCCC(=O)O | 93.9% (inactive) |
| COc1cc(-c2nc3ccc(C)cc3[nH]2)ccc1OCC(=O)N=Nc1c(O)[nH]c2ccccc12 | 29.1% (inactive) |
| CC1=CSC2=NC(c3ccc(Cl)c(Cl)c3)=CC(c3ccc(Cl)cc3)N12 (stereo not given) | 13.6% (inactive) |
| COc1ccc(Nc2ccnc(N3CCN(c4ccnc5cc(Cl)ccc45)CC3)n2)cc1 | -55.1% (active) |
| Cn1cnc([N+](=O)[O-])c1/C=C1\Oc2ccc(Cl)cc2C1=O | 91.8% (inactive) |
| CCOC(=O)Cn1nnc(-c2ccc(OCc3ccccc3F)cc2)n1 | 91.5% (inactive) |
| COc1ccc(/C(CS(=O)(=O)c2ccccc2)=N\O)cc1 | 95.8% (inactive) |
| COc1ccc(S(=O)(=O)Nc2cc(/C=C\c3cc(OC)c(OC)c(OC)c3)ccc2OC)cc1 | -20.1% (active) |
| COc1ccc2nc(C)cc(Nc3ccc(Cl)cc3)c2c1 | 93.7% (inactive) |
| COc1cc(-c2nc3ccc(C)cc3[nH]2)ccc1OCc1nnc(-c2ccc(CC(C)C)cc2)o1 | 85.7% (inactive) |
| Cc1noc(C)c1-c1ccc2nc(NC(=O)[C@H]3CCN(C#N)C3)cn2c1 | 86.6% (inactive) |
| COc1ccc(COC(=O)CC(C)C)cc1 | 93.4% (inactive) |
| Cc1ccc(-n2nnc3c(sc4ccccc43)c2=O)cc1 | 76.9% (inactive) |
| Nc1ccn([C@@H]2O[C@H](COP(=O)(O)O[C@@H]3C[C@H](n4cc(F)c(=O)[nH]c4=O)O[C@@H]3COP(=O)(O)O[C@@H]3C[C@H](n4cc(F)c(=O)[nH]c4=O)O[C@@H]3COP(=O)(O)O[C@@H]3C[C@H](n4cc(F)c(=O)[nH]c4=O)O[C@@H]3COP(=O)(O)O[C@@H]3C[C@H](n4cc(F)c(=O)[nH]c4=O)O[C@@H]3COP(=O)(O)O[C@@H]3C[C@H](n4cc(F)c(=O)[nH]c4=O)O[C@@H]3COP(=O)(O)O[C@@H]3C[C@H](n4cc(F)c(=O)[nH]c4=O)O[C@@H]3COP(=O)(O)O[C@@H]3C[C@H](n4cc(F)c(=O)[nH]c4=O)O[C@@H]3COP(=O)(O)O[C@@H]3C[C@H](n4cc(F)c(=O)[nH]c4=O)O[C@@H]3COP(=O)(O)O[C@@H]3C[C@H](n4cc(F)c(=O)[nH]c4=O)O[C@@H]3COP(=O)(O)O[C@@H]3C[C@H](n4cc(F)c(=O)[nH]c4=O)O[C@@H]3COP(=O)(O)OCCOCCOCCOCCOCCOCCO)[C@H](O)C2O)c(=O)n1 (stereo not given in full) | 2.12% (active) |
| COc1ccc(-c2nnc(COc3ccc(NC(=O)Nc4cccc(C(F)(F)F)c4)cc3F)o2)cc1 | 78.8% (inactive) |

| Structure (SMILES) | growth |
| --- | --- |
| Fc1ccc(Nc2ccnc(N3CCN(c4ccnc5cc(Cl)ccc45)CC3)n2)cc1 | 26% (inactive) |
| CCOC(=O)c1cc(-c2ccccc2)nc(N)n1 | 100% (inactive) |
| CC1(CO)CCCC12OCCO2 (stereo not given) | 100% (inactive) |
| CCc1c(C)[nH]c(=O)c(C(N)=O)c1C#N | 103% (inactive) |
| CCOc1ccc2c(c1)CC[C@@H]1[C@@H]2CC[C@]2(C)[C@@H](O)[C@@H](O)C[C@@H]12 | 96.8% (inactive) |
| COc1ccc(OC)c([N+](=O)[O-])c1C=O | 96.1% (inactive) |
| CCOC(=O)Nc1ccc2c(c1)C(=O)N(CC)c1ccccc1O2 | -28% (active) |
| Cc1ccc(C)c2c1sc1nc3n[nH]c(N)c3c(=N)n12 | 99.3% (inactive) |
| c1ccc(CC(NCCNC(Cc2ccccc2)c2ccccc2)c2ccccc2)cc1 (stereo not given) | -52.3% (active) |
| Cc1ccc2nc(-c3ccc(OCC(=O)N=Nc4c(O)[nH]c5ccccc45)cc3)[nH]c2c1 | 94.3% (inactive) |
| COc1ccc2c(=O)cc(C(Cl)(Cl)Cl)oc2c1 | -91.9% (active) |
| c1ccc(OCCC[P+](c2ccccc2)(c2ccccc2)c2ccccc2)cc1 | -69.2% (active) |
| COc1cc(CSc2nc3ccc(C)cc3c(=O)n2Cc2ccccc2)cc(OC)c1OC | 17.8% (inactive) |
| C[N+]1=C(/C=C/c2ccc(I)cc2)C(C)(C)c2ccccc21 | 90.4% (inactive) |
| COc1ccccc1S(=O)(=O)Nc1ccc2c(c1)CN(C)C(=O)N2 | 40.5% (inactive) |
| CCC(O)c1ccc(Br)cc1NC(=O)c1cccc(Cl)c1 (stereo not given) | 10.7% (inactive) |
| CCCCn1c(=O)[nH]c(N)c(C(c2ccc(Cl)cc2)c2c(N)[nH]c(=O)n(CCCC)c2=O)c1=O | -11.3% (active) |
| COc1ccc(C(=O)/C=C/c2cc(-c3ccc4c(c3)OCO4)n[nH]2)cc1OC | 81.7% (inactive) |
| COc1ccc2oc(=O)cc(C(c3ccc[nH]3)c3ccc[nH]3)c2c1 | -31.4% (active) |
